Test results published in PubChem BioAssay (NCATS).
A number with no mark means an inactive call. How the calls were made is not given here.

tested on: HIV-1 nucleocapsid protein NCp7 (binding to TG oligonucleotide); test: HIV Nucleocapsid (AID 346); settings: HIV-1 NC / fluorescein-TGTGTGTG probe, fluorescence polarization;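 further: potency is for inhibitors that block NC binding and lower polarization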
Protocol: NCGC Assay Overview: HIV-1 nucleocapsid protein (HIV-1 NC) is a small (6.5 kDa) basic zinc-finger protein which participates in packaging of viral genomic RNA. The spacing and metal-chelating residues (3 Cys, 1 His) of the Cys-X2-Cys-X4-His-X4-Cys Zn fingers are conserved among all known retroviruses (J. Med. Chem. 1998, 41, 1371-1381). HIV-1 NC was assayed for its binding to the consensus sequence single-stranded 5'-TGTGTGTG. […] High salt was included to increase the stringency of binding and inhibitor screen. Reducing agents and zinc were present to stabilize the nucleocapsid zinc-finger protein.
NCGC Assay Protocol Summary: Buffer. Hepes pH 7.5, 250mM NaCl, 1uM ZnCl2. 0.004% polyethylene glycol 20000. TCEP (100 uM) and 2-Mercaptoethanol (5 mM), added fresh the day of the experiment. Reagents/Controls. 10 nM TG4xF only in columns 3 and 4 as negative control. 10 nM TG4xF/100 nM HIV-1 NC in columns 1, 2, 5-48. Titration of control compound NSC-13778 (from 20 mM, then 1:2) pin-transferred to column 2. Assay Steps. Two uL of reagents were dispensed to 1536-well Kalypsys black plates. The plates were centrifuged for 1 min at 1000 rpm. Compounds and controls (20 nL) were transferred via Kalypsys PinTool. The plates were incubated for 1 hr at room temperature, and then read on ViewLux (Perkin-Elmer). High-throughput CCD imager using fluorescein polarization filter set and 45 seconds exposure time.
Potency means the concentration at half of the fitted maximal effect.

Structure (SMILES) | Potency
O=C(Nc1cccc(F)c1)N1CCC2(CC1)CCN(C(=O)Oc1ccccc1)CC2 | > 20 µM
O=C(Oc1ccccc1)N1CCC2(CC1)CN(C(c1ccccc1)c1ccccc1)C2 | > 20 µM
c1ccc(CN2CCC3(CCNCC3)CC2)cc1 | > 20 µM
CC(C)CN1CCC2(CC1)CCN(S(C)(=O)=O)CC2 | > 20 µM
c1cnc(N2CC[C@@]3(CCCNC3)C2)nc1 | > 20 µM
COc1ccc(NC(=O)N2CCC3(CC2)CCN(C(=O)Oc2ccccc2)CC3)cc1 | > 20 µM
COc1ccc(NC(=O)N2CC[C@@]3(CCCN(C(=O)Oc4ccccc4)C3)C2)cc1 | > 20 µM
N#Cc1ccc(CN2CC[C@@]3(CCCNC3)C2)cc1 | > 20 µM
O=C(Oc1ccccc1)N1CCC[C@@]2(CCN(C(c3ccccc3)c3ccccc3)C2)C1 | > 20 µM
O=C(Nc1ccccc1)N1CC[C@@]2(CCCN(C(=O)Oc3ccccc3)C2)C1 | > 20 µM
CN1CCCC2(CCN(C(=O)c3ccncc3)CC2)C1 | > 20 µM
c1cnc(N2CC3(CCNCC3)C2)nc1 | > 20 µM
c1ccc(N2CCC3(CCNCC3)CC2)nc1 | > 20 µM
O=C(Nc1ccccc1)N1CCCC2(CCN(C(=O)Oc3ccccc3)CC2)C1 | > 20 µM
O=C(c1csnn1)N1CCC2(CC1)CN(Cc1ccncc1)C2 | > 20 µM
O=C(Nc1ccccc1)N1CC[C@@]2(CCCNC2)C1 | > 20 µM
O=C(Nc1ccccc1)N1CC2(CCN(C(=O)Oc3ccccc3)CC2)C1 | > 20 µM
CN1CC[C@@]2(CCCN(C(=O)c3ccco3)C2)C1 | > 20 µM
N#Cc1ccc(CN2CC[C@@]3(CCCN(C(=O)Oc4ccccc4)C3)C2)cc1 | > 20 µM
O=C(c1ccco1)N1CCC2(CC1)CN(Cc1ccncc1)C2 | > 20 µM

Structure (SMILES) | Potency
N#Cc1ccc(CN2CCC3(CC2)CCN(C(=O)Oc2ccccc2)CC3)cc1 | > 20 µM
O=C(Oc1ccccc1)N1CCC2(CC1)CCN(C(c1ccccc1)c1ccccc1)CC2 | > 20 µM
c1ccc(CN2CCCC3(CCNCC3)C2)cc1 | > 20 µM
Cc1ccccc1-c1cncnc1NCCc1cnc[nH]1 | > 20 µM
O=C(c1ccncc1)N1CCC[C@@]2(CCN(Cc3nccs3)C2)C1 | > 20 µM
O=C(Oc1ccccc1)N1CCC[C@@]2(CCN(Cc3cc(C(F)(F)F)cc(C(F)(F)F)c3)C2)C1 | > 20 µM
CN1CC[C@@]2(CCCN(C(=O)c3ccncc3)C2)C1 | > 20 µM
c1ccc(N2CC[C@@]3(CCCNC3)C2)cc1 | > 20 µM
CS(=O)(=O)N1CCC2(CCCN(Cc3ccncc3)C2)CC1 | > 20 µM
O=C(Oc1ccccc1)N1CCC2(CCCN(C(c3ccccc3)c3ccccc3)C2)CC1 | > 20 µM
CN1CC[C@@]2(CCCN(C(=O)c3csnn3)C2)C1 | > 20 µM
c1cc(CN2CC3(CCNCC3)C2)ccn1 | > 20 µM
c1cc(CN2CCCC3(CCNCC3)C2)ccn1 | > 20 µM
COC(=O)N1CCC2(CCCN(C)C2)CC1 | > 20 µM
c1cnc(N2CCCC3(CCNCC3)C2)nc1 | > 20 µM
CC(C)CN1CCCC2(CCN(C(=O)c3ccncc3)CC2)C1 | > 20 µM
COc1ccc(NC(=O)N2CC3(CCN(C(=O)Oc4ccccc4)CC3)C2)cc1 | > 20 µM
CC(C)CN1CC2(CCN(C(=O)c3ccncc3)CC2)C1 | > 20 µM
COC(=O)N1CCC2(CCN(CC(C)C)CC2)CC1 | > 20 µM
CN1CCCC2(CCN(C(=O)c3csnn3)CC2)C1 | > 20 µM
